We go through 21 compounds from PubChem BioAssay (NCI).

This is part of a sample that, as a whole, favours compounds with a hit. Of some 79,000 tested, about 15% had one in any assay. A number with no mark means an inactive call. Activity calls are given as the source filed them. Cut-off read from the data, not from the text of the source: active = growth inhibition above about 70%; inactive = the rest.

A short description of assay [1]: NCI Yeast Anticancer Drug Screen. Data for the rad50 strain (AID 155).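 Note: 0% = growth of vehicle-only cultures of the same strain.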 The following applies: S. cerevisiae rad50 strain growth inhibition; at 50.0 µM; hits give high values. The method, boiled down:
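Cells are treated with compound, grown, and their growth is then scored against vehicle-only cultures of the same repair-deficient yeast strain.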

The nature of assay [2]: NCI Yeast Anticancer Drug Screen. Data for the mec2-1 strain (AID 157). As to conditions: S. cerevisiae mec2-1 strain, at 50.0 µM, hits give high values. The method in brief:
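mec2-1 yeast strain, carrying an alteration in DNA damage repair or cell cycle control, was exposed to compounds; growth inhibition was measured relative to vehicle-treated controls.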

Assay [3] is described as follows: NCI Yeast Anticancer Drug Screen. Data for the sgs1 mgt1 strain (AID 161).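 Note: 0% = growth of cultures given vehicle only.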 As to conditions: S. cerevisiae sgs1 mgt1 strain, at 50.0 µM, hits give high values. The method in brief:
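Growth of a repair-deficient yeast mutant was monitored after compound treatment and expressed as inhibition relative to vehicle-treated cultures.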

Assay [4] is described as follows: NCI Yeast Anticancer Drug Screen. Data for the cln2 rad14 strain (AID 165).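 Note: 0% = growth equal to vehicle treated cultures.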 The following applies: S. cerevisiae cln2 rad14 strain, at 50.0 µM, hits give high values. The method, boiled down: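 Yeast carrying cln2 and rad14 alterations (cell cycle control and DNA damage repair) were exposed to compounds. Growth inhibition was measured against vehicle-treated controls.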

Assay [5] can be described thus: NCI Yeast Anticancer Drug Screen. Data for the bub3 strain (AID 167). The following applies: S. cerevisiae bub3 mutant strain, at 50.0 µM, hits give high values. The method in brief:
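Part of a panel of yeast mutants defective in DNA damage repair or cell cycle regulation. Each strain is grown with compound, and inhibition is calculated relative to solvent-treated cultures.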

A short description of assay [6]: NCI Yeast Anticancer Drug Screen. Data for the mlh1 rad18 strain (AID 175). As to conditions: S. cerevisiae mlh1 rad18 strain growth inhibition; at 50.0 µM; hits give high values. The method, boiled down:
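Growth inhibition of the yeast strain was measured after compound exposure and expressed relative to vehicle-treated controls. The strain carries defined defects in DNA damage repair.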

For the compound `CN1C(=O)C(O)Nc2ncncc21` (stereo unspecified), the growth inhibition is -5.15% in assay [1]; -19.9% in assay [2]; -4.55% in assay [3]; -45.7% in assay [4]; 2.45% in assay [5]; -33.2% in assay [6].

As for `C=CC1=C(C)C2=NC1=CC1=NC(=CC3=C(C)C4=C(O)C(C(=O)OC)C(=C5NC(=C2)C(C)C5CCC(=O)OC/C=C(\C)CCCC(C)CCCC(C)CCCC(C)C)C4=N3)C(CC)=C1C` (stereo unspecified), the growth inhibition was -17.7% in assay [1]; -33.4% in assay [2]; -49.8% in assay [3]; 3.4% in assay [4]; -29.1% in assay [5]; -20.9% in assay [6].

As for `Cc1cc(NC(=O)NCCCCCCNC(=O)Nc2cc(C)on2)no1`, the growth inhibition was 4.95% in assay [1]; 1.2% in assay [2]; 1.7% in assay [3]; -7.75% in assay [4]; 14.6% in assay [5]; 0.35% in assay [6].

For the compound `C(/Cc1ccc2c(c1)OCO2)=N\NC1=NCCN1`, the growth inhibition in assay [1] is -8.5%; in assay [2], -0.55%; in assay [3] it was 1.55%; in assay [4] it was -19.4%; in assay [5], 5.2%; in assay [6], 18.1%.

For `CN1NC2(CCCCC2)ON=C1c1ccccc1`, the growth inhibition in assay [1] was 5.35%; in assay [2], -5.5%; in assay [3], 11.1%; in assay [4] it was 7.9%; in assay [5], -6.35%; in assay [6], 10.7%.

On to `CC1CC(C)OC(c2ccco2)O1` (stereo unspecified), for which the growth inhibition is 2.4% in assay [1]; -20.6% in assay [2]; -11.9% in assay [3]; -37.6% in assay [4]; -15.1% in assay [5]; 16.2% in assay [6].

On to `COC(=O)CC1(C(=O)OC)Oc2ccc(Br)cc2C(=O)N1c1ccc(Br)cc1Cl` (stereo unspecified), for which the growth inhibition in assay [1] is 26.9%; in assay [2], -16.4%; in assay [3], 24.6%; in assay [4], 15.2%; in assay [5] it was 19.4%; in assay [6] it was 27.7%.

For `C(=N/Nc1ccncc1)/c1ccc2ccccc2n1`, the growth inhibition in assay [1] is -1.8%; in assay [2], -22.6%; in assay [3], -11.4%; in assay [4], -26.9%; in assay [5], -7.65%; in assay [6] it was 4.05%.

Take `Cc1cn(C(=O)NC23CC4CC(CC(C4)C2)C3)c(=O)[nH]c1=O`: the growth inhibition was 14.8% in assay [1]; 1.6% in assay [2]; 11.1% in assay [3]; 9.65% in assay [4]; 10.9% in assay [5]; 82.2% (active) in assay [6].

With `CC(=O)Nc1cccc(S(=O)(=O)c2cccc(NC(C)=O)c2)c1`, the growth inhibition in assay [1] was -9.8%; in assay [2], -10.1%; in assay [3], -7.55%; in assay [4], -66.5%; in assay [5] it was 8.1%; in assay [6], -10.3%.

In the case of `CCC(=O)Oc1c(C(C)C)cccc1C(C)(C)C`, the growth inhibition in assay [1] is -22%; in assay [2], -31.6%; in assay [3] it was -19.7%; in assay [4] it was -8%; in assay [5], -31.4%; in assay [6], -14.8%.

As for `OC1CCCSc2ccccc21` (stereo unspecified), the growth inhibition is 19.6% in assay [1]; 1% in assay [2]; -4.8% in assay [3]; 8% in assay [4]; 2.8% in assay [5]; -1.45% in assay [6].

On to `CCCCCC(C(O)C#N)C(O)(C(F)(F)F)C(F)(F)F` (stereo unspecified), for which the growth inhibition is 94.7% (active) in assay [1]; 80.7% (active) in assay [2]; 58.8% in assay [3]; 80.6% (active) in assay [4]; 86.2% (active) in assay [5]; 98% (active) in assay [6].

On to `CSC(=O)/C=C1\SS/C(=C\C(=O)SC)S1`, for which the growth inhibition in assay [1] was -10%; in assay [2], -10.4%; in assay [3], -13.1%; in assay [4], -5%; in assay [5] it was -11.2%; in assay [6] it was -16.1%.

As to `CC(C)(C)n1nnnc1N`, the growth inhibition in assay [1] was -8.55%; in assay [2] it was -7.55%; in assay [3] it was 6%; in assay [4], -0.05%; in assay [5], 11.1%; in assay [6], -20.9%.

Turning to `CCC(/C=N\O)CC`, the growth inhibition is -12.8% in assay [1]; 2.6% in assay [2]; 11.4% in assay [3]; -4.05% in assay [4]; -3.05% in assay [5]; 17.1% in assay [6].

On to `NC(N)=NC(=O)c1ccccc1`, for which the growth inhibition is -26.4% in assay [1]; -12.2% in assay [2]; -9.55% in assay [3]; -23.1% in assay [4]; -0.55% in assay [5]; 12.9% in assay [6].

Turning to `COC12COC(=O)C1C(c1ccc3c(c1)OCO3)c1cc3c(cc1O2)OCO3` (stereo unspecified), the growth inhibition in assay [1] is 21.8%; in assay [2], -0.6%; in assay [3] it was 11.5%; in assay [4] it was 8.95%; in assay [5], 17.4%; in assay [6], -4.7%.

As to `N#C/C(=C\c1cc(Br)cc(Br)c1O)c1ccc([N+](=O)[O-])cc1`, the growth inhibition was -2.7% in assay [1]; -10.9% in assay [2]; -6.8% in assay [3]; 17.1% in assay [4]; 22.3% in assay [5]; -2.6% in assay [6].

For the compound `CC(=O)Oc1ccc2c(c1)CC[C@@H]1C2[C@@H](O[N+](=O)[O-])C[C@@]2(C)C1CC[C@@H]2O` (stereo partly specified), the growth inhibition in assay [1] was 25.5%; in assay [2] it was 43.3%; in assay [3], 77.2% (active); in assay [4] it was 62%; in assay [5], 31.9%; in assay [6] it was 57.8%.

Take `CN(C)CCCNC(=S)S`: the growth inhibition in assay [1] was -17%; in assay [2], -28.6%; in assay [3], 5.25%; in assay [4], 11.2%; in assay [5] it was -22.1%; in assay [6] it was -4.35%.
